Measurements from PubChem BioAssay (Tox21).
Results filed as inconclusive are left out. A call without a number means that no potency is given here. Unmarked numbers belong to inactive results. Calls of active or inactive are those of the source. Calls follow the shape of the dose curve; as a rule, active = well fitted cell-killing curve with a large enough effect in the repeat runs; inconclusive = weak or mixed curves, or effect the other way; inactive = flat fitted curve, though single readings scatter.

Tests used:
[1] = cAMP Responsive Elements (CRE) small molecule antagonists, cell-based qHTS assay: qHTS cell viability counter screen (AID 2060913); details: CRE-bla HEK293T viability, CellTiter-Glo luminescence, 5 h; series mostly up to 92.4 µM; also: nearly all actives have a fitted effect of over 40% in size
In short: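 Viability of NKH477-stimulated (0.25 uM final) CRE-bla HEK293T cells is measured by CellTiter-Glo luminescence following 3 hrs compound exposure at 37 C.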

[2] = cAMP Responsive Elements (CRE) small molecule agonists, cell-based qHTS assay: qHTS cell viability counter screen (AID 2060914); details: CRE-bla HEK293T viability, CellTiter-Glo luminescence, 5 h; series mostly up to 92.4 µM;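 also: viability read after 3 h of compound exposure; nearly all actives have a fitted effect of over 50% in size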
In short: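 CRE-bla HEK293T cells in 10% dialyzed FBS medium were exposed to compounds for 3 h at 37C after 18 h plating. CellTiter-Glo was then added in the same wells, and luminescence was read after 30 min at room temperature.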
Potency is read from the fitted curve at half-maximal effect.

Row | SMILES | Potency [1] | Potency [2] | viability change, negative = cytotoxic [1] | activity change, negative = cytotoxicity [2]
1 | COc1ccc(CO)cc1 | inactive | inactive |  | 
2 | NC(=O)C(Cl)(Cl)Cl | inactive | inactive |  | 
3 | CC(C)(N)Cc1ccc(Cl)cc1 | inactive | inactive |  | 
4 | CCS(=O)(=O)C(C)(C)S(=O)(=O)CC | inactive | inactive |  | 
5 | CCOP(OCC)OCC | inactive | inactive |  | 
6 | Nc1cc(Cl)cc(C(=O)O)c1Cl | inactive | inactive |  | 
7 | O=C1NCN(c2ccccc2)C12CCN(CCCOc1ccc(F)cc1)CC2 | inactive | inactive |  | 
8 | Cc1ccc(N)c(N)c1 | inactive | inactive |  | 
9 | C=CCOC(N)=O | inactive | inactive |  | 
10 | O=C1CC(=O)NC(=O)N1 | inactive | inactive |  | 
11 | N#Cc1sc2c(=O)c3ccccc3c(=O)c=2sc1C#N | 61.1 µM (active) | 54.5 µM (active) |  | 
12 | CCOP(=O)(OCC)OCC | inactive | inactive |  | 
13 | Cn1c(CCCC(=O)O)nc2cc(N(CCCl)CCCl)ccc21 | inactive | inactive |  | 
14 | c1cc[c]([Sb]([c]2ccccc2)[c]2ccccc2)cc1 | inactive | inactive |  | 
15 | CCCCC(CC)C(=O)Cl (stereo not given) | inactive | inactive |  | 
16 | CN(C)C(=S)S | inactive | inactive |  | 
17 | CCC(COC(=O)c1cc(OC)c(OC)c(OC)c1)(c1ccccc1)N(C)C (stereo not given) | inactive | inactive |  | 
18 | O=S1(=O)OC(c2cc(Br)c(O)c(Br)c2)(c2cc(Br)c(O)c(Br)c2)c2ccccc21 | inactive | inactive |  | 
19 | S=C=NCCc1ccccc1 | inactive | inactive |  | 
20 | O=[N+]([O-])c1ccc(Cl)c(Cl)c1Cl | inactive | inactive |  | 
21 | CC1CCCCC1NC(=O)Nc1ccccc1 (stereo not given) | inactive | inactive |  | 
22 | CC(CC(C#N)(c1ccccc1)c1ccccc1)N(C)C (stereo not given) | inactive | inactive |  | 
23 | Fc1ccc(Oc2ccnc3cc(Cl)cc(Cl)c23)cc1 | inactive | inactive |  | 
24 | Oc1c(Cl)c(Cl)c(Cl)c(Cl)c1Cl | inactive | inactive |  | 

Row | SMILES | Potency [1] | Potency [2] | viability change, negative = cytotoxic [1] | activity change, negative = cytotoxicity [2]
25 | CCN[C@@H](C)Cc1cccc(C(F)(F)F)c1 | inactive | inactive |  | 
26 | COc1ccc(Cc2nccc3cc(OC)c(OC)cc23)cc1OC | inactive | inactive |  | 
27 | Clc1cccc(Cl)c1Cl | inactive | inactive |  | 
28 | CN(N=O)c1ccc([N+](=O)[O-])cc1 | inactive | inactive |  | 
29 | FC(F)(F)c1cccc(C2=CCN(CCc3ccc4ccccc4c3)CC2)c1 | inactive | inactive |  | 
30 | O=C1C(I)=CC(=C(c2cc(I)c(O)c(I)c2)c2ccccc2C(=O)O)C=C1I | inactive | inactive |  | 
31 | CC(=O)CCC(C)=O | inactive | inactive |  | 
32 | NC(=S)c1c(Cl)cccc1Cl | inactive | inactive |  | 
33 | O=C([O-])c1ccccn1.O=C([O-])c1ccccn1.O=C([O-])c1ccccn1.[Cr+3] | inactive | inactive |  | 
34 | CC1(C)[C@H](C=C(Cl)Cl)[C@@H]1C(=O)O[C@@H](C#N)c1cccc(Oc2ccccc2)c1 | inactive | inactive |  | 
35 | COc1c2c(cc3c1OCO3)CCN(C)C2 | inactive | inactive |  | 
36 | CN(C)CCC#N | inactive | inactive |  | 
37 | ClC(Cl)C(Cl)Cl | inactive | inactive |  | 
38 | COP(=S)(NC(C)C)Oc1ccc(C)cc1[N+](=O)[O-] (stereo not given) | inactive | inactive |  | 
39 | Clc1ccccc1-c1nnc(-c2ccccc2Cl)nn1 | inactive | inactive |  | 
40 | COP(=O)(CCC(=O)NCO)OC | inactive | inactive |  | 
41 | CC(C)c1c(CN(C)C(C)Cc2ccccc2)n(C)n(-c2ccccc2)c1=O (stereo not given) | inactive | inactive |  | 
42 | O=C1C=CC(=O)C=C1 | inactive | inactive |  | 
43 | C=CCSSCC=C | inactive | inactive |  | 
44 | COP(=O)(OC)O/C(C)=C/C(=O)N(C)C | inactive | inactive |  | 
45 | CN=C=S | inactive | inactive |  | 
46 | COc1ccccc1N1CCNCC1 | inactive | inactive |  | 
47 | CCCSC(=O)Cl | inactive | inactive |  | 
48 | N#Cc1ccc(N(CC(N)=O)CC(F)(F)F)cc1C(F)(F)F | inactive | inactive |  | 

Row | SMILES | Potency [1] | Potency [2] | viability change, negative = cytotoxic [1] | activity change, negative = cytotoxicity [2]
49 | CCCCC(CC)COC(=O)c1c(Br)c(Br)c(Br)c(Br)c1C(=O)OCC(CC)CCCC (stereo not given) | inactive | inactive |  | 
50 | COC(=O)c1ccccc1S(=O)(=O)NC(=O)Nc1nc(C)cc(C)n1 | inactive | inactive |  | 
51 | OC(O)C(Cl)(Cl)Cl | inactive | inactive |  | 
52 | CC(C=O)Cc1ccc2c(c1)OCO2 (stereo not given) | inactive | inactive |  | 
53 | CCCCN(CCCC)N=O | inactive | inactive |  | 
54 | NC(=O)OCCCc1ccccc1 | inactive | inactive |  | 
55 | COc1ccc(/C(=C/C(=O)N2CCOCC2)c2ccc(Cl)cc2)cc1OC | inactive | inactive |  | 
56 | CC(C)CC(N(C)C)C1(c2ccc(Cl)cc2)CCC1 (stereo not given) | inactive | inactive |  | 
57 | CC(C)(O)C(Cl)(Cl)Cl | inactive | inactive |  | 
58 | CCOP(=O)(OCC)OP(=O)(OCC)OCC | inactive | inactive |  | 
59 | Nc1ccc(-c2ccc(N)cc2)cc1 | inactive | inactive |  | 
60 | O=NN1CCN(N=O)CC1 | inactive | inactive |  | 
61 | N#Cc1cccnc1 | inactive | inactive |  | 
62 | CC(C)(C)c1ccccc1O | inactive | inactive |  | 
63 | CC(C)CC#N | inactive | inactive |  | 
64 | CCOC(C(=O)OCCN(C)C)(c1ccccc1)c1ccccc1 | inactive | inactive |  | 
65 | O=C(CCl)c1ccccc1 | inactive | inactive |  | 
66 | C#CCN1C(=O)COc2cc(F)c(N3C(=O)C4=C(CCCC4)C3=O)cc21 | inactive | inactive |  | 
67 | c1cc(OCC2CO2)ccc1Cc1ccc(OCC2CO2)cc1 (stereo not given) | inactive | inactive |  | 
68 | CCOP(=S)(OCC)Oc1nc(Cl)n(C(C)C)n1 | inactive | inactive |  | 
69 | CCS(=O)(=O)c1cccnc1S(=O)(=O)NC(=O)Nc1nc(OC)cc(OC)n1 | inactive | inactive |  | 
70 | CON(C)C(=O)Nc1ccc(Br)cc1 | inactive | inactive |  | 
71 | O=C(O)CBr | inactive | inactive |  | 
72 | CCCOC(=O)c1cncn1C(C)c1ccccc1 (stereo not given) | inactive | inactive |  | 

Row | SMILES | Potency [1] | Potency [2] | viability change, negative = cytotoxic [1] | activity change, negative = cytotoxicity [2]
73 | CCC(C)C(C)(COC(N)=O)COC(N)=O (stereo not given) | inactive | inactive |  | 
74 | CCCCOC(=O)c1ccccc1C(=O)O | inactive | inactive |  | 
75 | CC(=O)c1cc(C(C)(C)C)cc2c1CCC2(C)C | inactive | inactive |  | 
76 | CS(=O)(=O)c1cc(C(F)(F)F)ccc1C(=O)c1cnoc1C1CC1 | inactive | inactive |  | 
77 | ClC(Cl)=C(c1ccc(Cl)cc1)c1ccccc1Cl | inactive | inactive |  | 
78 | CCOC(=O)CC(SP(=O)(OC)OC)C(=O)OCC (stereo not given) | inactive | inactive |  | 
79 | Cc1ccc(OP(=O)(Oc2ccc(C)cc2)Oc2ccc(C)cc2)cc1 | inactive | inactive |  | 
80 | C[C@]12C/C(=C/O)C(=O)C[C@@H]1CC[C@@H]1[C@@H]2CC[C@@]2(C)[C@H]1CC[C@]2(C)O | inactive | inactive |  | 
81 | Cc1ccc2c(c1)C1CN(C)CCC1N2 (stereo not given) |  |  | -0.367% [at 18.9 µM] | -0.524% [at 18.9 µM]
82 | CON(C)C(=O)Nc1ccc(Cl)c(Cl)c1 | inactive | inactive |  | 
83 | CCC(=O)O[C@H]1CC[C@H]2[C@@H]3CCC4=CC(=O)CC[C@]4(C)[C@H]3CC[C@]12C | inactive | inactive |  | 
84 | Oc1ccc(I)cc1 | inactive | inactive |  | 
85 | CC(=O)OCC1=C(C(=O)O)N2C(=O)[C@@H](N)[C@H]2SC1 |  |  | -1.82% [at 18.9 µM] | 1.16% [at 18.9 µM]
86 | COC(=O)C1(O)c2ccccc2-c2ccccc21 | inactive | inactive |  | 
87 | O=C(O)c1ccccn1 | inactive | inactive |  | 
88 | C=C(C)C(=O)OCCCCOC(=O)C(=C)C | inactive | inactive |  | 
89 | COC(=O)Nc1nc2ccccc2[nH]1 | inactive | inactive |  | 
90 | CC(C)N1C(=O)c2ccccc2NS1(=O)=O | inactive | inactive |  | 
91 | CNC(=O)Oc1cccc2c1OC(C)(C)C2 | inactive | inactive |  | 
92 | N#Cc1ccc(O)cc1 | inactive | inactive |  | 
93 | O=[N+]([O-])c1cccc2cccnc12 | inactive | inactive |  | 
94 | Oc1ccccc1Cl | inactive | inactive |  | 
95 | OC[C@@H](O)[C@H]1O[C@@H]2O[C@H](C(Cl)(Cl)Cl)O[C@@H]2[C@H]1O | inactive | inactive |  | 
96 | [O-][Cl+2]([O-])O | inactive | inactive |  | 

Row | SMILES | Potency [1] | Potency [2] | viability change, negative = cytotoxic [1] | activity change, negative = cytotoxicity [2]
97 | CNC(=O)Oc1c(C(C)(C)C)cc(C)cc1C(C)(C)C | inactive | inactive |  | 
98 | CCN(CCO)CCO | inactive | inactive |  | 
99 | CN1C(=O)[C@@H](NC(=O)c2cc3ccccc3[nH]2)N=C(c2ccccc2)c2ccccc21 | inactive | inactive |  | 
100 | CC(C)(OO)c1ccccc1 | inactive | inactive |  | 
101 | CCC(=O)c1ccc(Cl)cc1 | inactive | inactive |  | 
102 | CCN[C@@H](C)Cc1ccccc1 | inactive | inactive |  | 
103 | Cc1ncsc1CCCl | inactive | inactive |  | 
104 | CCC1(c2ccccc2)CCC(=O)NC1=O (stereo not given) | inactive | inactive |  | 
105 | CCCCOCCOC(C)=O | inactive | inactive |  | 
106 | CCC(CC)(CNC(=O)CCCO)c1cccc(OC)c1 | inactive | inactive |  | 
107 | Clc1ccc(C(Cl)(Cl)Cl)c(Cl)c1 | inactive | inactive |  | 
108 | CNC(=O)O/N=C/C(C)(C)S(C)=O (stereo not given) | inactive | inactive |  | 
109 | O=[N+]([O-])c1ccc(Cl)c(Cl)c1 | inactive | inactive |  | 
110 | Cc1ccc(N=CN(C)C=Nc2ccc(C)cc2C)c(C)c1 | inactive | inactive |  | 
111 | CN1C(=O)C(O)N=C(c2ccccc2)c2cc(Cl)ccc21 (stereo not given) | inactive | inactive |  | 
112 | OC(c1ccc(Cl)cc1)(c1cncnc1)c1ccccc1Cl (stereo not given) | inactive | inactive |  | 
113 | c1ccc(C2CO2)cc1 (stereo not given) | inactive | inactive |  | 
114 | CCCCCCCCCCBr | inactive | inactive |  | 
115 | CC(C)(C)c1ccc(OP(=O)(Oc2ccccc2)Oc2ccccc2)cc1 | inactive | inactive |  | 
116 | COc1ccc(C(=O)c2c(C)n(CCN3CCOCC3)c3ccccc23)cc1 | inactive | inactive |  | 
117 | FC(Cl)(Cl)Cl | inactive | inactive |  | 
118 | CCCCn1cc[n+](C)c1C | inactive | inactive |  | 
119 | Cc1ccc(O)c(C)c1 | inactive | inactive |  | 
120 | COP(=S)(OC)Oc1cc(Cl)c(I)cc1Cl | inactive | inactive |  | 
